Details in all cases: mRNA level, 48 h; actives raise or lower the signal
Read-out in assay [1]: Cyclin Dependent Kinase Inhibitor 1A (CDKN1A), CDKN1A (gene 1026)
As to the kind of experiment: LTEA_HepaRG_CDKN1A: Life Technologies and Expression Analysis (LTEA) Assay for Cyclin Dependent Kinase Inhibitor 1A (CDKN1A) using HepaRG (AID 2283450). The method in brief:
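HepaRG, 48 h dosing, 8-pt half-log series from 100 uM top, 0.5% DMSO vehicle, duplicates. Readout: TaqMan qRT-PCR of CDKN1A transcript, housekeeping-normalized (ACTB, GAPDH, POLR2A). Up/down curve fit relative to DMSO.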

Read-out in assay [2]: Cyclin D1 (CCND1), CCND1 (gene 595)
The assay is described as follows: LTEA_HepaRG_CCND1: Life Technologies and Expression Analysis (LTEA) Assay for Cyclin D1 (CCND1) using HepaRG (AID 2283451). The method in brief:
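qRT-PCR (Fluidigm 96.96 array) read-out of transcript level, housekeeping-normalized (ACTB/GAPDH/POLR2A). HepaRG cells, 48 h chemical exposure, 8-point half-log series from 100 uM, 0.5% DMSO vehicle; gain or loss relative to DMSO baseline.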

Read-out in assay [3]: catalase (CAT), CAT (gene 847)
As to the kind of experiment: LTEA_HepaRG_CAT: Life Technologies and Expression Analysis (LTEA) Assay for catalase (CAT) using HepaRG (AID 2283452). The method in brief:
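Expression of CAT was quantified by TaqMan qRT-PCR with ACTB/GAPDH/POLR2A normalization after 48 h chemical exposure of HepaRG. Eight-point half-log series, top 100 uM, in 0.5% DMSO; gain or loss fitted against vehicle.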

Read-out in assay [4]: flavin-containing dimethylaniline monooxygenases 3 (FMO3), FMO3 (gene 2328)
As to the kind of experiment: LTEA_HepaRG_FMO3: Life Technologies and Expression Analysis (LTEA) Assay for flavin-containing dimethylaniline monooxygenases 3 (FMO3) using HepaRG (AID 2283453).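 As to AC50: differentiated human HepaRG liver cells in serum-free induction medium.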 Put shortly:
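FMO3 transcript quantified by TaqMan qRT-PCR against three housekeeping genes after 48 h chemical exposure of HepaRG cells. Eight-point half-log series, top 100 uM, 0.5% DMSO vehicle; phenobarbital 1mM induction control; up- or down-regulation fitted.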

Read-out in assay [5]: CFLAR gene, CFLAR (gene 8837)
The assay is described as follows: LTEA_HepaRG_CFLAR: Life Technologies and Expression Analysis (LTEA) Assay for CFLAR gene using HepaRG (AID 2283455). The method in brief: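 Transcript level by qRT-PCR (normalized to ACTB, GAPDH and POLR2A) after 48 h chemical exposure of HepaRG cells, top concentration 100 uM with half-log steps, 0.5% DMSO vehicle, duplicates; fitted bidirectionally against DMSO baseline.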

Read-out in assay [6]: Forkhead box O1 (FOXO1), FOXO1 (gene 2308)
As to the kind of experiment: LTEA_HepaRG_FOXO1: Life Technologies and Expression Analysis (LTEA) Assay for Forkhead box O1 (FOXO1) using HepaRG (AID 2283456). Put shortly: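 FOXO1 transcript quantified by qRT-PCR after 48 h chemical exposure (top 100 uM, half-log steps, 0.5% DMSO) of HepaRG cells, housekeeping-normalized (ACTB/GAPDH/POLR2A). Changes fitted in both directions relative to vehicle.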

Read-out in assay [7]: growth arrest and DNA damage 45 (GADD45A), GADD45A (gene 1647)
As to the kind of experiment: LTEA_HepaRG_GADD45A: Life Technologies and Expression Analysis (LTEA) Assay for growth arrest and DNA damage 45 (GADD45A) using HepaRG (AID 2283458). The method in brief: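 Transcript induction or loss, quantified by TaqMan qRT-PCR against three housekeeping genes, is the read-out. HepaRG cells received chemicals for 48 h across eight half-log concentrations from 100 uM in 0.5% DMSO; gain and loss fitted relative to DMSO.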

Read-out in assay [8]: ABC Transporter (ABCB1), ABCB1 (gene 5243)
As to the kind of experiment: LTEA_HepaRG_ABCB1: Life Technologies and Expression Analysis (LTEA) Assay for ABC Transporter (ABCB1) using HepaRG (AID 2283460). Put shortly: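 ABCB1 transcript level measured by TaqMan qRT-PCR against three housekeeping genes after 48 h chemical exposure of differentiated HepaRG cells. Top concentration 100 uM, half-log steps, eight points, 0.5% DMSO vehicle; bidirectional fit relative to DMSO.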

Read-out in assay [9]: growth arrest and DNA damage 45 (GADD45B), GADD45B (gene 4616)
As to the kind of experiment: LTEA_HepaRG_GADD45B: Life Technologies and Expression Analysis (LTEA) Assay for growth arrest and DNA damage 45 (GADD45B) using HepaRG (AID 2283461). Put shortly:
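qRT-PCR read-out (Fluidigm TaqMan, housekeeping-normalized) of mRNA change in human HepaRG cells after 48 h chemical exposure; 8-point curve, top 100 uM, half-log steps, 0.5% DMSO vehicle; gain or loss fitted relative to DMSO baseline.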

Read-out in assay [10]: ABC Transporter (ABCC3), ABCC3 (gene 8714)
As to the kind of experiment: LTEA_HepaRG_ABCC3: Life Technologies and Expression Analysis (LTEA) Assay for ABC Transporter (ABCC3) using HepaRG (AID 2283462). Put shortly: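 qRT-PCR read-out of ABCC3 transcript, normalized to three housekeeping genes (ACTB, GAPDH, POLR2A), after 48 h chemical exposure of human HepaRG cells. Eight half-log concentrations, highest 100 uM, in 0.5% DMSO; gain or loss fitted relative to DMSO baseline.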

Read-out in assay [11]: ABC Transporter (ABCB11), ABCB11 (gene 8647)
The assay is described as follows: LTEA_HepaRG_ABCB11: Life Technologies and Expression Analysis (LTEA) Assay for ABC Transporter (ABCB11) using HepaRG (AID 2283463). The method in brief: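 ABCB11 transcript levels quantified by TaqMan qRT-PCR against three housekeeping genes after 48 h chemical exposure of HepaRG cultures. Concentrations up to 100 uM in half-log steps, 0.5% DMSO vehicle; both induction and suppression scored.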

Read-out in assay [12]: ABC Transporter (ABCC2), ABCC2 (gene 1244)
The assay is described as follows: LTEA_HepaRG_ABCC2: Life Technologies and Expression Analysis (LTEA) Assay for ABC Transporter (ABCC2) using HepaRG (AID 2283464). The method in brief:
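qRT-PCR (TaqMan, Fluidigm array) read-out of ABCC2 mRNA, normalized to three housekeeping genes. Differentiated HepaRG cells were treated 48 h in serum-free induction medium with 8-point half-log series from 100 uM in 0.5% DMSO; curves fitted bidirectionally relative to DMSO.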

Read-out in assay [13]: Broad substrate specificity ATP-binding cassette transporter ABCG2 (Homo sapiens) (UniProt Q9UNQ0)
The assay is described as follows: LTEA_HepaRG_ABCG2: Life Technologies and Expression Analysis (LTEA) Assay for ABC Transporter (ABCG2) using HepaRG (AID 2283465). Put shortly:
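ABCG2 transcript was quantified by TaqMan qRT-PCR against three housekeeping genes in HepaRG cells. Cells were treated in duplicate for 48 h across an 8-point half-log series up to 100 uM, with 0.5% DMSO vehicle. Gain or loss versus DMSO was fit.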

Read-out in assay [14]: ATP-citrate lyase (ACLY), ACLY (gene 47)
As to the kind of experiment: LTEA_HepaRG_ACLY: Life Technologies and Expression Analysis (LTEA) Assay for ATP-citrate lyase (ACLY) using HepaRG (AID 2283466). The method in brief:
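ACLY mRNA quantified by qRT-PCR on Fluidigm arrays against three housekeeping genes, after 48 h chemical treatment of HepaRG cells (top concentration 100 uM, half-log steps, 0.5% DMSO vehicle). Up- or down-regulation fitted relative to DMSO.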

Read-out in assay [15]: Alkaline Phosphatase, Placental (ALPP) gene, ALPP (gene 250)
As to the kind of experiment: LTEA_HepaRG_ALPP: Life Technologies and Expression Analysis (LTEA) Assay for Alkaline Phosphatase, Placental (ALPP) gene using HepaRG (AID 2283468).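 As to AC50: differentiated human HepaRG liver cells in serum-free induction medium.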 Put shortly: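 qRT-PCR readout of ALPP mRNA (Fluidigm TaqMan), normalized to ACTB/GAPDH/POLR2A, after 48 h chemical exposure of HepaRG cells; 8-point half-log series, top 100 uM, 0.5% DMSO vehicle. Bidirectional curve fit versus DMSO baseline.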

Read-out in assay [16]: Bcl-2 (BAD) gene, BAD (gene 572)
As to the kind of experiment: LTEA_HepaRG_BAD: Life Technologies and Expression Analysis (LTEA) Assay for Bcl-2 (BAD) gene using HepaRG (AID 2283469). Put shortly:
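Read-out: qRT-PCR of BAD mRNA, normalized to three housekeeping genes. Human HepaRG cultures got 48 h chemical exposure in 0.5% DMSO, duplicate eight-point half-log series topping at 100 uM. Gain or loss of signal fitted versus DMSO vehicle.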

Read-out in assay [17]: Cytochrome P450 (CYP1A1), CYP1A1 (gene 1543)
As to the kind of experiment: LTEA_HepaRG_CYP1A1: Life Technologies and Expression Analysis (LTEA) Assay for Cytochrome P450 (CYP1A1) using HepaRG (AID 2283454). Put shortly: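 qRT-PCR read-out: CYP1A1 transcript normalized to three housekeeping genes, fitted bidirectionally against 0.5% DMSO vehicle baseline. Human HepaRG cells, 48 h chemical exposure, 8-point half-log series topping at 100 uM.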

Read-out in assay [18]: Forkhead box O3 (FOXO3), FOXO3 (gene 2309)
As to the kind of experiment: LTEA_HepaRG_FOXO3: Life Technologies and Expression Analysis (LTEA) Assay for Forkhead box O3 (FOXO3) using HepaRG (AID 2283459). The method in brief: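 FOXO3 transcript measured by qRT-PCR (normalized to ACTB, GAPDH, POLR2A) after 48 h exposure of HepaRG cells in serum-free induction medium. Duplicates, eight half-log concentrations up to 100 uM, 0.5% DMSO; gain or loss fitted against DMSO.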

Read-out in assay [19]: Peroxisomal acyl-coenzyme A oxidase 1 (ACOX1) gene, ACOX1 (gene 51)
The assay is described as follows: LTEA_HepaRG_ACOX1: Life Technologies and Expression Analysis (LTEA) Assay for Peroxisomal acyl-coenzyme A oxidase 1 (ACOX1) gene using HepaRG (AID 2283467). Put shortly: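 ACOX1 transcript levels were quantified by TaqMan qRT-PCR against three housekeeping genes after 48 h chemical exposure of differentiated human HepaRG cells. Exposure used eight half-log steps topping at 100 uM, 0.5% DMSO vehicle, in duplicate. Bidirectional curve fits were made relative to DMSO.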

The term AC50 denotes the concentration at which the activity in the assay is half-maximal.

SMILES strings stand for the structures. The source made the active and inactive calls. The calls were made as follows: active = hit-call score of the fitted dose curve at least 0.9, where 1 is the maximum; inactive = score below 0.9.

Sequence of Broad substrate specificity ATP-binding cassette transporter ABCG2 (Homo sapiens) (Q9UNQ0 whole entry, looked up): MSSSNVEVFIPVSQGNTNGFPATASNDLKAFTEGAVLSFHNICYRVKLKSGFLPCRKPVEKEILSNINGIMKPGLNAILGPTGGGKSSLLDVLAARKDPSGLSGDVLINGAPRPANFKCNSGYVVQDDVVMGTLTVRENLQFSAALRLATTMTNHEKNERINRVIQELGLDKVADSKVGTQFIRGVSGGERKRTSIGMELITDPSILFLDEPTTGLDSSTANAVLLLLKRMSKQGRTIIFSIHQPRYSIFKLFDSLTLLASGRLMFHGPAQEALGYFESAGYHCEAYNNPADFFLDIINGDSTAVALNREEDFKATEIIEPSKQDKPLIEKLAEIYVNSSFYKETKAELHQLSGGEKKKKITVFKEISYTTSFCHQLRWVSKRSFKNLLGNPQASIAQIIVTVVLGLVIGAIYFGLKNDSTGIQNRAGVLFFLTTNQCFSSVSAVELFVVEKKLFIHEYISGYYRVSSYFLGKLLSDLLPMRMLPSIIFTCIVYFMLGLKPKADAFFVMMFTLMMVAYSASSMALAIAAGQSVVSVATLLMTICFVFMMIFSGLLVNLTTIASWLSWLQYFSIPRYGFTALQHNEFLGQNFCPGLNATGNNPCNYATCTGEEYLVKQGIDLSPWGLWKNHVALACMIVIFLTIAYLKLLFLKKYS

`C[C@]12CC[C@@H]3c4ccc(O)cc4CC[C@H]3[C@@H]1CCC2=O`: the result in assay [1], in assay [2], in assay [3], in assay [5], in assay [6] and in assay [7] was inactive. Besides, the compound was called inactive in assay [9], in assay [10], in assay [11], in assay [12], in assay [14] and in assay [15]. The outcome in assay [16] was inactive. For the same compound, the AC50 in [4] was 50 µM (active); in assay [8] it was 14.4 µM (active); in [13], 16.7 µM (active).
For the compound `O=C1CCC(C2CCCCC2)CC1`, the result in assay [1], in [2], in [4], in [5], in assay [6] and in assay [7] was inactive. Also, the result in assay [18], in [8], in [11], in [12], in assay [13] and in assay [14] was inactive. For the same compound, the compound was classed as inactive in [15] and in [16]. Further, the AC50 in assay [17] was 50 µM (active).
As for `CN1C(=O)CC[C@H]1c1cccnc1`, the compound was classed as inactive in assay [1], in [2], in [3], in assay [4], in assay [5] and in assay [6]. In addition, the compound was called inactive in assay [7], in [8], in assay [9], in assay [11], in [12] and in assay [13]. For the same compound, the outcome in [14], in assay [15] and in assay [16] was inactive. Further, in assay [17], the AC50 is 76.9 µM (active).
In the case of `COc1ccc2cc(S(=O)(=O)N[C@H](CC(=O)N[C@H](Cc3ccc(CN4[C@H](C)CCC[C@@H]4C)cc3)C(=O)N(C)C(C)C)c3ccc4c(c3)OCO4)ccc2c1`, the compound was called inactive in assay [1], in assay [2], in assay [13], in assay [14] and in assay [16]. Besides, the AC50 is 17.7 µM (active) in [3]; 17.3 µM (active) in assay [4]; 24.4 µM (active) in assay [17]; 15.1 µM (active) in assay [5]; 25.2 µM (active) in [6]; 25.9 µM (active) in [7]. Also, the AC50 was 23.1 µM (active) in assay [8]; 24.2 µM (active) in assay [11]; 16.2 µM (active) in [12]; 20.3 µM (active) in [19]; 0.741 µM (active) in assay [15].
For the compound `c1ccc2ccccc2c1`, the call in assay [1], in assay [2], in [3], in assay [4], in [17] and in assay [5] was inactive. The compound was classed as inactive in assay [6], in [7], in assay [8], in assay [9], in assay [10] and in [11]. The compound was classed as inactive in assay [12], in assay [13], in [14], in assay [15] and in assay [16].
With `CCCOC(=O)c1cc(O)c(O)c(O)c1`, the compound was classed as inactive in assay [1], in assay [2], in [3], in assay [5], in assay [6] and in [7]. In addition, the call in assay [18], in assay [11], in assay [14], in [19] and in assay [15] was inactive. For the same compound, the AC50 in assay [17] is 10.1 µM (active); in assay [8] it was 4.06 µM (active); in [12], 6.03 µM (active); in assay [13] it was 4.97 µM (active).

The values above are taken from PubChem BioAssay (EPA / NIEHS).
